JMJD2A Tudor inh: blocks the human JMJD2A Tudor domain; O75164; AlphaScreen JMJD2A-Tudor / H3K4me3 peptide binding; Potency, µM (titrated, usually from 114 µM), for inactives: top-dose activity change, negative = inhibition, most hits filed as inhibitors; actives 4.4% (n = 390,000); AID 504339; note: % is set by controls: 0 for no effect and ±100 for the full control effect; nearly all actives have a fitted effect of over 50% in size
G9a inh: G9a (human) methyltransferase inhibition; actives 8.8% (n = 350,000); Q96KQ7; G9a H3K9 monomethylation, AlphaScreen, 2 h; Potency, µM (top dose mostly 102 µM), without a hit: at the highest dose activity, negative = inhibition, usual class: inhibitors; AID 504332; note: % is set by controls: 0 for no effect and ±100 for the full control effect; nearly all actives have a fitted effect of over 75% in size
Target sequence (Q96KQ7 913-1193 limits assumed): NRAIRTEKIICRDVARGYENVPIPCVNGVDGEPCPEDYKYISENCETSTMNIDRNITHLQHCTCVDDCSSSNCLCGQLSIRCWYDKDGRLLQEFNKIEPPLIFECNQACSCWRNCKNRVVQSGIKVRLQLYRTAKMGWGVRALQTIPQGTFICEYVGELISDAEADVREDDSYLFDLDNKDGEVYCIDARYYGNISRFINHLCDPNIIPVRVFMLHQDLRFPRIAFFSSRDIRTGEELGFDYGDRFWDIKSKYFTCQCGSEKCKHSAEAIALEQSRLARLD
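Methyltransferase reactions run at room temperature for 2 h (20 nM enzyme, 500 nM biotin-H3K9 peptide, 20 uM SAM) after a 15 min compound preincubation; product detected by AlphaScreen beads and anti-H3K9me1 antibody.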
HP1b binding inh: inhibitors of HP1-beta chromodomain binding to methylated histone tails | P83916 | AlphaScreen HP1-beta / biotin-H3K9me3 peptide binding | Potency, µM (series often up to 114 µM), for inactives: top-dose activity change, negative = inhibition, hits mostly inhibitors | actives 0.56% (n = 390,000) | AID 540317; note: nearly all actives have a fitted effect of over 70% in size
Target sequence (P83916 whole entry, looked up): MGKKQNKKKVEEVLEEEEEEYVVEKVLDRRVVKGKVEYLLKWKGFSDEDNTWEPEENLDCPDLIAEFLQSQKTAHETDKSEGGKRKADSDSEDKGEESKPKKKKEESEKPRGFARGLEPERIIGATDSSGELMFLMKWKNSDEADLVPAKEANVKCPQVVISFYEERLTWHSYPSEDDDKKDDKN
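AlphaScreen: HP1-beta (50 nM) preformed 30 min with biotin-H3(1-18)K9me3 peptide (50 nM) in PBS pH 7.4, 0.01% Tween-20. Compound added for 30 min at RT, then streptavidin donor/nickel chelate acceptor beads (10 ug/mL) for 30 min.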
Sfp inh: blocks B. subtilis Sfp PPTase activity; actives 3.5% (n = 310,000); Biochemical Sfp PPTase activity, qHTS; AID 1490; Potency, µM, for the others: largest response in the series, negative = inhibition, usual class: inhibitors;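 note: the enzyme is Sfp with the accession as filed and its product quenches rhodamine fluorescence; 0% = enzyme reaction without inhibitor and -100% = no enzyme wells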
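After 15 min at room temperature with compound, 15 nM Sfp received 5 uM rhodamine-CoA plus 12.5 uM BHQ-2-ybbR (50 mM Hepes pH 7.6, 10 mM MgCl2). Rate came from the fluorescence difference over 30 min, ex 525/em 598 nm.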
BAZ2B inh: inhibitors of human BAZ2B bromodomain; Potency, µM (titrated, usually from 114 µM), for inactives: at the top dose activity change, negative = inhibition, usual class: inhibitors; actives 4.4% (n = 360,000); Q9UIF8; AlphaScreen BAZ2B-H3K14Ac peptide displacement; note: % is set by controls: 0 for no effect and ±100 for the full control effect; nearly all actives have a fitted effect of over 60% in size
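AlphaScreen displacement: compounds (up to 110uM) incubated 30 min at room temperature with a preformed 50 nM BAZ2B/50 nM biotinylated H3K14Ac peptide complex in PBS pH 7.4 with Tween-20. Donor and acceptor beads at 10 ug/mL final added, 20 min light-protected before reading.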
* marks the source's active call; other numbers are inactive results; ? = inconclusive; . = no result shown; ! = not active in a repeat; [ ] = remark or other dose. Shown are actives, neighbours in structure and some others; about 12% of the full set was active somewhere. Calls come from the whole dose curve; as a rule, active = well fitted curve in the direction sought with a large enough effect; inconclusive = small, poorly fitted or top-dose-only effect, or another doubt; inactive = no such curve, though single readings can be large; an effect the other way counts as inactive or inconclusive. Potency is the fitted concentration of half-maximal effect.

SMILES	JMJD2A Tudor inh	G9a inh	HP1b binding inh	Sfp inh	BAZ2B inh
C/C(=N\Nc1ncc(Cl)cc1Cl)c1ccccn1	?	45µM*	12%	-23%	22µM*
CCOc1ccc2nc(NC3=NC(c4ccc(OC)cc4)CC(=O)N3)nc(C)c2c1 (stereo not given)	79µM*	10µM*	?	22µM*	-1%[57.1 µM]
Cc1onc(-c2c(Cl)cccc2Cl)c1C(=O)NCc1ccco1	-10%	17%	34%	-1%	3%
CCOC(=O)c1cc(=O)[nH]c2ccccc12	-10%	9%	26%	12%	-15%
O=[N+]([O-])c1cccc(S(=O)(=O)Nc2ccc(-c3ccc(N4CCCC4)nn3)cc2)c1	-25%	-45%	11%	.	-28%
Cc1c(C(=O)c2ccc(F)cc2)c2ccccn2c1CCc1ccccn1	-30%	45µM*	8%	-27%	-39%
COc1ccc(N2CCN(C(c3cccs3)C(C)NS(C)(=O)=O)CC2)cc1 (stereo not given)	-28%	56µM*	10%	-5%	.
S=C1NCCc2ccc(Cl)cc2C1c1ccccc1 (stereo not given)	?	-17%[59 µM]	?	14%	40µM*
O=S(=O)(Nc1ccccc1N1CCCCC1)c1ccc(Cl)s1	?	-10%	?	-13%	-37%
O=C(NCCCNCCCNC(=O)c1ccc(/C=N/O)nc1)c1ccc(/C=N/O)nc1	5.6µM*	.	45%	14µM*	1.4µM*
CC(c1ccccc1)N1C(=O)c2ccc(C(=O)Nc3ccc(Br)cc3C(=O)O)cc2C1=O (stereo not given)	50µM*	.	-11%	24%	-8%
CCOc1ccccc1NC(=O)Cn1c(=O)n(-c2ccc(F)cc2)c(=O)c2sc3ccccc3c21	-17%	-34%[59 µM]	35%	.	-10%
O=C(CN(C(=O)CCC(=O)Nc1ccccn1)c1ccc(F)cc1)NCc1ccco1	-9%	1%	27%	6%	-15%
Cn1c(C(=O)N2CCCC2)cc2c(=O)n(C)c3ccccc3c21	-10%	12%	39%	12%	-5%
C=C(C)CNC(=S)NNC(=O)CCn1c2cc(Cl)ccc2c2ccc(Cl)cc21	-15%	8%[59 µM]	35%	15%	0%
Cc1ccccc1CN1C(=O)CSc2ccc(C(=O)N3CCOCC3)cc21	19%	21%[59 µM]	16%	9%	9%
Cc1ccc(-c2[nH]nc(N)c2N=Nc2cccc(Cl)c2C)cc1	?	?	-18%	9%	14%
NC(=O)Nc1ccc2c(c1)OCCO2	-4%	16%[59 µM]	12%	22%	-4%
COC(=O)[C@@]1(Cc2ccc(OC)cc2)[C@H]2c3cc(C(=O)N(C)C)[nH]c3C[C@H]2CN1C(=O)c1ccccc1	-30%	50µM*	13%	-16%	56µM*
CCCc1nnc2n1N=C(c1ccc([N+](=O)[O-])cc1)CS2	-9%	71µM*	21%	3%	-27%
CCOC(=O)C(Nc1ccc2ccccc2c1)C(=O)OCC	?	2µM*	-35%	-1%	50µM*
CCOCCOc1cc(NCc2ccccc2)c2ncn(C(C)C)c2c1	10µM*	.	14µM*	.	.
Cc1cc(/C=N/n2c(COc3ccccc3)nc3ccccc3c2=O)c(O)c([N+](=O)[O-])c1	13µM*	-21%[59 µM]	?	-1%	4.5µM*
O=c1cc(CO)oc(C(Nc2ccccn2)c2ccsc2)c1O (stereo not given)	.	2µM*	.	22µM*	?
O=C(Nc1ccccc1F)C1CCN(S(=O)(=O)c2cccnc2)CC1	-7%	.	24%	8%	-5%
SMILES	JMJD2A Tudor inh	G9a inh	HP1b binding inh	Sfp inh	BAZ2B inh
COc1cc(OC)cc(C(=O)Nc2ccc(Nc3ccccc3)cc2)c1	?	35µM*	-26%	6%	25µM*
Cc1ccc(C(=O)Nc2nc3n(n2)C(c2ccccc2)CC(=O)N3)cc1 (stereo not given)	-9%	9%	8%	12%	-16%
Cc1ccc(Cn2c(C)c(CNC(C)c3ccccc3)c(C(=O)O)c2C)cc1 (stereo not given)	-18%	-26%[59 µM]	10%	.	-7%
CC(=O)N1CCc2cc(C(=O)CN3CCN(c4ccccn4)CC3)ccc21	1%	20µM*	37%	50µM*	9%
O=C(Cn1cnc([N+](=O)[O-])c1)NCc1ccc(F)cc1	4%	.	19%	-2%	7%
CC(C)(C)c1ccc(/C=C2/SC(N3CCCC3)=NC2=O)cc1	-31%	.	-2%	?	-37%
COc1ccc(OC)c(NC(=O)CC2SC(=Nc3ccc(F)cc3)N(CCC3=CCCCC3)C2=O)c1 (stereo not given)	-24%	50µM*	5%	6%	?
COc1ccc(Cl)cc1NC(=O)CN(C)C(=O)c1ccc2c(c1)OCCO2	-8%	40µM*	24%	.	4%
CCCCCCCCCCCCCCCC[N+](C)(C)CC	-8%	14µM*!	17%	79µM*	6%
Oc1c(CN2CCOCC2)cc(CN2CCOCC2)c(O)c1O	11µM*	.	6.3µM*	.	.
O=C1CSc2ccccc2N1	-23%	.	37%	.	.
Cc1ccc(-n2ncc(C(=O)NCCN3CCc4ccccc4C3)c2C2CCN(C(=O)OC(C)(C)C)CC2)cc1C	?	?	-18%	.	-15%[57.1 µM]
Cc1ccc(NC(=O)CN2CCc3ccccc3C2)cc1S(=O)(=O)N(C)C	3.2µM*	10µM*	?	-33%	50µM*
O=C1CC(=C(c2ccccc2)c2ccccc2)C(=O)N1CCCN1CCN(c2cccc(Cl)c2)CC1	?	?	-5%	-4%	-8%
COc1cc(CNCc2ccc(C)cc2)cc(OC)c1OC	20µM*	28µM*	?	-22%	71µM*
Cc1ccc(S(=O)(=O)c2nc(NN(C)C)sc2Cl)cc1	-17%	?	22%	-17%	.
Cc1ccc([N+](=O)[O-])cc1S(=O)(=O)Nc1ccc(C(=O)N2CCN(C(=O)c3ccco3)CC2)cc1	79µM*	-11%[2.33 µM]	-12%	.	?
O=C(Cn1c(=O)c2cccn2c2cccnc21)NCCCN1CCN(c2ccc(F)cc2)CC1	-33%	?	23%	16%	-32%
COc1ccc(NC(=O)CCc2nnc3n(Cc4ccc(C)cc4)c(=O)c4ccccc4n23)cc1	-7%	-2%[59 µM]	20%	.	-4%
Cc1cccc(N(Cc2ccccc2)C(=O)c2ccc(S(C)(=O)=O)cc2)c1	-11%	?	6%	1%	-16%
COc1ccc(Cn2c(-c3ccco3)nc3c(c(=O)c4ccccc4n3C)c2=O)cc1	-27%	-48%	21%	-18%	-30%
Nc1c(/C=C2\C=Nc3ccccc32)c(=O)nc2sc(CC(=O)N3CCOCC3)nn12	19%	-42%	53%	7%	-34%
N#Cc1cc([N+](=O)[O-])ccc1NC(=O)COC(=O)C1CC2CCCC(C1)C2=O (stereo not given)	-12%	?	15%	.	6%
CC(C)N1C2OC(C3OC4C(O3)N(C(C)C)S(=O)(=O)N4C(C)C)OC2N(C(C)C)S1(=O)=O (stereo not given)	-2%	-30%[59 µM]	19%	2%	5%
O=c1c(-c2ccc(F)c(F)c2)nc2cncnc2n1Cc1ccccc1	.	-3%[12.7 µM]	.	-23%	.
CCC1(c2ccccc2)NC(=O)N(CC(=O)Nc2nnc(C3CC3)s2)C1=O (stereo not given)	-10%	33%	23%	13%	-2%
O=S(=O)(N/N=C\c1ccccc1O)c1ccc(Cl)cc1	-28%	?	14%	19%	-25%

Assay outcomes deposited in PubChem BioAssay by National Center for Advancing Translational Sciences (NCATS).
